# From PubChem BioAssay AID1578 (Sanford-Burnham Center for Chemical Genomics, 2009)
# Hit rate of the full screen: of about 290,000 compounds, about 3,000 (1%) were called active. What follows is part of a selection rich in actives, with near analogues and random picks from the rest. Unmarked numbers belong to inactive results. Cut-off read from the data, not from the text of the source: active = inhibition mostly above about 36% (no sharp cut-off); inactive = mostly below about 34%.
# Experiment: NOD1 signaling inhibitors, primary screen, cell-based, luminescence, uHTS (AID 1578);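 note: HEK-293T reporter cells stimulated with the NOD1 agonist gamma-tri-DAP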
# Details: NOD1-driven NF-kB luciferase reporter cells, at 4 µM, hits give high values
row,SMILES,inhibition
1,CCC(=O)Nc1cc2nn(-c3ccccc3)nc2cc1Cl,-22.2%
2,CCN(CC)C(=O)c1ccc(-c2nnc(Nc3ccc(C(=O)N(C)C)cc3)c3ccccc23)cc1,37.7%
3,Cc1ccc2nc(NC(=O)c3ccccn3)sc2c1,109% (active)
4,CC1CCN(C(=O)C2CCN(S(=O)(=O)c3ccc(-n4cnnn4)cc3)CC2)CC1,-10.6%
5,O=C(O)C(Cc1ccccc1)N1C(=O)/C(=C/c2cccs2)SC1=S (stereo not drawn),3%
6,COc1ccc(Sc2ccc(/C=C3\C(=O)NN(c4ccccc4)C3=O)o2)cc1,-2.5%
7,Cc1cc(Cl)ccc1NC(=S)N1CCN(Cc2ccccc2)CC1,-13.4%
8,COc1cc2c(C(=O)NCCN(C)C)cn(CC(C)C)c(=O)c2cc1OC,1.3%
9,CCN(C(=O)COC(=O)/C=C/c1cccc([N+](=O)[O-])c1)c1ccccc1,-31.8%
10,COc1cc(SC)ccc1C(=O)Nc1cccc(C)n1,-70%
11,C=CCN(CC=C)C(=S)NC(=O)c1ccc(C)c(Br)c1,108% (active)
12,CCC/S(C)=N/S(=O)(=O)c1ccc(C)cc1 (stereo not drawn),-6.2%
13,O=C(c1cc(-c2ccccc2)n[nH]1)N1CCc2c([nH]c3ccccc23)C1c1ccccn1 (stereo not drawn),-14.3%
14,NCCc1nnc(SCC(=O)Nc2ccc(Br)cc2)o1,-15.9%
15,O=C(Nc1nc2cc3c(cc2s1)OCCO3)c1cccc(N2C(=O)CCC2=O)c1,-14.7%
16,Cc1sc2ncnc(NCC3COc4ccccc4O3)c2c1C (stereo not drawn),44.6%
17,COCCNC(=O)c1cc(Sc2nnc(C)s2)nc2ccccc12,-10.4%
18,O=C(Cc1cccs1)NCCSc1c(-c2ccc(Cl)cc2)[nH]c2ccccc12,30.7%
19,O=C(Oc1ccc2ccc(=O)oc2c1)c1ccc([N+](=O)[O-])cc1,-9.4%
20,COc1ccc2cc(C(=O)/C=C/c3cc(OC)c(OC)c(OC)c3)ccc2c1,52.7%

row,SMILES,inhibition
1,Cc1ccc(C(=O)Nc2nnc(S(=O)(=O)N3CCCCCC3)s2)cc1,-23.3%
2,CCN1C(=O)C(CC(=O)Nc2ccc(OC)cc2)N(CCCN2CCN(c3ccc(F)cc3)CC2)C1=S (stereo not drawn),-47.7%
3,O=C(CCC1CCCCC1)Nc1nnc(C(F)(F)F)s1,77.4% (active)
4,CCC(=O)Nc1ccc(N2CCCCC2)cc1,0.2%
5,CC(=O)C(C)Sc1nnc(-c2ccccc2F)n1C1CC1 (stereo not drawn),-26.2%
6,NS(=O)(=O)c1cccc(NC(=O)CSc2nn(-c3ccccc3)c(=S)s2)c1,39.5%
7,O=C(CNC(=O)c1ccc2c(c1)OCO2)N/N=C(Br)/C=C/c1ccccc1,80% (active)
8,COc1cccc(CNC(=O)Cn2cccc2)c1,18.5%
9,Cc1cc(=O)[nH]c(SCC(=O)Nc2ccc(Br)cc2)c1C#N,67.2% (active)
10,CCOc1cc(/C=C2\COc3ccccc3C2=O)cc(Br)c1OCC(=O)N(C)C,54.9% (active)
11,Cc1ccc2c(c1)Oc1ccc(NC(=O)CCCl)cc1C(=O)N2,0.2%
12,NC1=NC(=O)/C(=C\c2cccnc2)S1,53.6% (active)
13,COCC1CCN(Cc2cn[nH]c2-c2cc3ccccc3o2)C1 (stereo not drawn),-18.7%
14,O=C(c1cc(COc2ccc3ncccc3c2)on1)N1CCC(O)CC1,0.3%
15,O=C(CCS(=O)(=O)Cc1ccccc1)Nc1nncs1,103% (active)
16,Cc1c(C(=O)N2CCCC2)sc(NC(=O)c2ccccc2)c1C#N,-9.5%
17,CCCc1cc(C(=O)Nc2cc(C)nn2-c2ccccc2)no1,9.1%
18,CCNc1nc(NCC)n2c(SCC(=O)Nc3ccccc3[N+](=O)[O-])nnc2n1,-16.6%
19,COc1cccc(CNC(=O)CN(C)S(=O)(=O)c2cccc3cccnc23)c1,-2.3%
20,O=C(CCl)Nc1ccccc1Sc1ccccc1,21.3%

row,SMILES,inhibition
1,c1ccn2cc(-c3ccc4c(c3)OCCO4)nc2c1,45.8% (active)
2,Clc1ccc(-c2nnc(C3CC3)o2)cc1,-15.4%
3,COc1ccc(-n2c(Cc3cccn3C)nnc2SCC(=O)Nc2ccc(Cl)cc2)cc1,39.9%
4,COc1ccccc1CNC(=O)C(C)n1nc(C)n2c(cc3occc32)c1=O (stereo not drawn),-26.7%
5,COC(=O)C1=C(C)NC(C)=C(C(=O)OC)C1c1ccco1,-5.8%
6,Cc1ccc(C(=O)COC(=O)c2cc(Cl)nc3ccccc23)cc1,-10.7%
7,CCc1ccccc1NC(=O)Nc1cccn(Cc2ccccc2F)c1=O,-23.3%
8,O=C(NC1CCSc2ccccc21)c1cccc(Cl)c1 (stereo not drawn),-18.6%
9,O=C(Nc1ccccc1)c1ccc(CN2CCc3ccccc3C2)cc1,37.2%
10,CS(=O)(=O)N(CC(=O)NCCSCc1c(F)cccc1Cl)c1cccc([N+](=O)[O-])c1,-2.1%
11,COCCn1c(C)cc(/C=C2/NC(=O)N(Cc3ccc(C)cc3)C2=O)c1C,-2.2%
12,O=C(CCN1C(=O)C2CC=C(Cl)CC2C1=O)NC1CCCCC1 (stereo not drawn),-1.2%
13,Cc1cc(=O)oc2cc(NC(=O)c3ccccc3OC(F)F)ccc12,-62.7%
14,CCOC(=O)N1CCN(C(=O)c2ccc(Cn3c(=S)[nH]c4cc(OCC)c(OCC)cc4c3=O)cc2)CC1,19.9%
15,CCCCn1c(NC(=O)CC)c(C#N)c2nc3ccccc3nc21,-7.1%
16,O=C(C1=NN[C@@H]2C(=O)N(c3ccccc3C(F)(F)F)C(=O)[C@H]12)c1ccc2ccccc2n1,-11.3%
17,Cc1ccc(CS(=O)(=O)CCC(=O)NCCCN2CCCC2)cc1,-5.9%
18,Nc1nc2c(s1)CCc1ccccc1-2,-11.8%
